Test results as given in PubChem BioAssay AID1347156 (National Center for Advancing Translational Sciences (NCATS), 2019).
Inconclusive results are not listed. Calls of active or inactive are those of the source. The call rests on the fitted dose curve; in most records, active means well fitted cell-killing curve with a large enough effect; inconclusive means small, poorly fitted or top-dose-only effect; inactive means flat fitted curve, though single readings scatter.

assay: DAPI mCherry counterscreen qHTS for Zika virus inhibitors; settings: Vero cells, DAPI nuclear count cytotoxicity, imaging 48-72 h, infected with Zika reporter virus, MOI 1; series mostly up to 32.6 µM; activity change, negative = cell loss: at the top concentration; further: nearly all actives have a fitted effect of over 55% in size
Method in brief: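 Vero cells (5,000/well), plated overnight, given compounds then recombinant ZIKV-mCherry at MOI 1 for 48-72 hrs at 37 degrees C; PFA-fixed, Hoechst-stained and imaged; nuclei counted and mCherry-positive cells scored as percent infection.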
On the % scale 0 is the no-effect control and ±100 the full control effect; potency means the concentration at half of the fitted maximal effect.

SMILES | Potency | activity change, negative = cell loss
CCCCCc1ccc(/C=C/C(=O)Nc2cc(Cl)ccc2C(=O)O)cc1 | 35.5 µM (active) | 
CCOC(=O)c1cccc(NC(=O)CSc2ncc3c(n2)-c2ccc(Cl)cc2N(Cc2ccccc2)S3(=O)=O)c1 |  | -13.5% (inactive)
CC1(C)CCC(C)(C)c2cc3c(cc21)Sc1ccccc1N=C3c1ccc(C(=O)O)cc1 | 8.91 µM (active) | 
Cc1cc(-c2ccc(N=Nc3ccc4c(S(=O)(=O)O)cc(S(=O)(=O)O)c(N)c4c3O)c(C)c2)ccc1N=Nc1ccc2c(S(=O)(=O)O)cc(S(=O)(=O)O)c(N)c2c1O |  | -8.92% (inactive)
Cc1ccccc1NC(=O)Nc1ccc(CN2C(=O)N([C@@H](CC(C)C)C(=O)N[C@@H](CC(=O)O)c3ccccc3)C(=O)C2(C)C)cc1 | 7.08 µM (active) | 
COc1ccc(/C=C(\C#N)c2nc(-c3cc4c(ccc5ccccc54)oc3=O)cs2)cc1O | 1 µM (active) | 
O=C(O)C(Cc1cc(I)c(O)c(I)c1)c1ccccc1 (centres undefined) | 4.47 µM (active) | 
Nc1cc(N)c(N=Nc2ccc(S(=O)(=O)Nc3nccs3)cc2)cc1N=Nc1ccc(S(=O)(=O)Nc2nccs2)cc1 |  | -12.3% (inactive)
O=C(O)Cn1nnc(-c2ccc(OCc3cccc(C(F)(F)F)c3)cc2)n1 |  | -10.2% (inactive)
CCCCc1nn2c(=O)cc(COC(=O)c3ccc(NC(=O)CCc4ccccc4)cc3)nc2s1 |  | -3.78% (inactive)
C[C@@H](NC(=O)c1ccc(Cl)cc1)c1c(-c2ccc(F)cc2)noc1C(=O)O |  | 1.41% [at 49.1 µM] (inactive)
COc1cc2c(c(O)c1OC/C=C(\C)CC/C=C(/C)CCC=C(C)C)CN(C(CCC(=O)O)C(=O)O)C2=O (centres undefined) | 7.94 µM (active) | 
C/C(=C\CC/C(C)=C/CC[C@]1(C)CCc2cc(O)cc(C)c2O1)CC/C=C(\C)C(=O)O | 14.1 µM (active) | 
O=C(O)c1cccc(-c2ccc(-c3cn(C(=O)N4CCCCC4Cc4ccccc4)nn3)cc2)c1 (centres undefined) | 35.5 µM (active) | 
O=C(O)CSc1nc2ccc(NC(=O)COc3ccc(Cl)cc3)cc2s1 |  | -7.1% (inactive)
Cc1cc(C)cc(C(=O)N(C)[C@H](Cc2ccc(-c3ccccc3)cc2)C(=O)N[C@@H](Cc2c[nH]c3ccccc23)C(=O)O)c1 | 8.91 µM (active) | 
CCCCCCCC/C=C\CCCCCCCC(=O)NCCc1ccc(O)c(O)c1 | 8.91 µM (active) | 

SMILES | Potency | activity change, negative = cell loss
Cc1ccc(S(=O)(=O)Nc2cc(SCC(=O)O)c(O)c3ccccc23)cc1[N+](=O)[O-] | 8.91 µM (active) | 
O=C(O)c1ccc(S(=O)(=O)N(Cc2ccc(OC(F)(F)F)cc2)c2ncc(C(F)(F)F)cc2Cl)cc1 | 25.1 µM (active) | 
CC(C)c1cccc2c(-c3ccccc3)cc(-c3ccc(-c4ccc(C(=O)O)cc4)[nH]3)nc12 | 25.1 µM (active) | 
Nc1ncnc2c1ncn2[C@@H]1O[C@H](CSCC[C@H](N)C(=O)O)[C@@H](O)[C@H]1O |  | -6.03% (inactive)
Fc1cc(C2=Nn3c(COc4ccc(Cl)cc4Cl)nnc3S/C2=C\c2ccc(-c3ccc(Cl)cc3)o2)c(Cl)cc1Cl |  | -9.03% (inactive)
O=C(O)c1ccccc1-c1c2cc(I)c(=O)c(I)c-2oc2c(I)c(O)c(I)cc12 |  | -8.64% (inactive)
CC(C)=CCc1c2c(c3occ(-c4ccc(O)c(O)c4)c(=O)c3c1O)C=CC(C)(C)O2 | 8.91 µM (active) | 
CC(=O)C(N=Nc1ccc(S(=O)(=O)Nc2ccccn2)cc1)C(=O)Nc1ccc(Cl)cc1 (centres undefined) |  | -15.2% (inactive)
O=C(Nc1c(C(=O)O)oc2ccccc12)c1ccc(C(F)(F)F)cc1 |  | -19.9% (inactive)
COc1ccc(Br)cc1S(=O)(=O)NC(=O)/C=C/c1ccccc1Cc1ccc2ccccc2c1 | 31.6 µM (active) | 
CC1(C(=O)O)NCCc2cc(O)c(O)cc21 (centres undefined) |  | -4.98% (inactive)
Cc1c(NS(=O)(=O)c2ccccc2)cc(C(C)C)c(O)c1S(=O)(=O)c1ccc(Cl)cc1 | 28.2 µM (active) | 
CCCCc1nn2c(=O)cc(COC(=O)c3ccc(NC(=O)c4ccccc4Cl)cc3)nc2s1 | 22.4 µM (active) | 
Cc1ccc(NC(=O)c2ccc3c(O)c(S(=O)(=O)c4ccccc4)c(=O)[nH]c3c2)cc1Cl |  | -17% (inactive)
CCOC(=O)c1ccc(N2C(=O)c3n[nH]c(-c4cccs4)c3C2c2ccc(C(C)(C)C)cc2)cc1 (centres undefined) | 10 µM (active) | 
Cc1cc(NC(=O)c2ccc(Cl)c(Cl)c2)ccc1-c1cc2ccccc2oc1=O | 15.8 µM (active) | 
O=C(OCc1cc(=O)n2nc(C3CC3)sc2n1)c1ccc(NC(=O)c2ccccc2Cl)cc1 |  | -18.5% (inactive)
